High-throughput results: PubChem, National Center for Advancing Translational Sciences (NCATS)
This is a sample that favours compounds with a hit; in the whole collection about 12% have one here.
HP1b chromo inh: HTS for Inhibitors of HP1-beta Chromodomain Interactions with Methylated Histone Tails. Chromobox protein homolog 1 (Homo sapiens), P83916. AlphaScreen HP1-beta / biotin-H3K9me3 peptide binding. Potency, µM (top dose mostly 114 µM), inactives show at the top dose activity change, negative = inhibition, actives largely listed as inhibitors. 390,000 compounds, 0.56% hits. AID 540317, 2011; further: potency means the concentration at half of the fitted maximal effect; nearly all actives have a fitted effect of over 70% in size
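AlphaScreen: HP1-beta (50 nM) preformed 30 min with biotin-H3(1-18)K9me3 peptide (50 nM) in PBS pH 7.4, 0.01% Tween-20. Compound added for 30 min at RT, then streptavidin donor/nickel chelate acceptor beads (10 ug/mL) for 30 min.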
PLK1 PBD inh: qHTS for Inhibitors of PLK1-PDB (polo-like kinase 1 - polo-box domain): Primary Screen; AID 720504, 2013; 360,000 compounds, 2.8% hits; Plk1 PBD binding of FITC phosphopeptide, fluorescence polarization; Potency, µM, without a hit: max response, negative = inhibition, actives largely listed as inhibitors; further: potency means the concentration at half of the fitted maximal effect; series mostly up to about 57 µM; on the % scale 0 is the no-effect control and ±100 the full control effect; nearly all actives have a fitted effect of over 65% in size
PI5P4K alpha inh: qHTS for Inhibitors of phosphatidylinositol 5-phosphate 4-kinase (PI5P4K); Phosphatidylinositol 5-phosphate 4-kinase type-2 alpha (Homo sapiens), P48426; 330,000 compounds, 1.2% hits; max response, %; AID 652105, 2013; PI5P4Kalpha enzyme, ADP-Glo luminescence, 60 min; stronger effect = lower value; active means max response of -50% or lower; inconclusive means between -30% and -50%; inactive means -30% or higher; further: value at the top dose of about 77 µM; on the % scale 0 is the no-effect control and ±100 the full control effect
Target sequence (P48426 whole entry, looked up): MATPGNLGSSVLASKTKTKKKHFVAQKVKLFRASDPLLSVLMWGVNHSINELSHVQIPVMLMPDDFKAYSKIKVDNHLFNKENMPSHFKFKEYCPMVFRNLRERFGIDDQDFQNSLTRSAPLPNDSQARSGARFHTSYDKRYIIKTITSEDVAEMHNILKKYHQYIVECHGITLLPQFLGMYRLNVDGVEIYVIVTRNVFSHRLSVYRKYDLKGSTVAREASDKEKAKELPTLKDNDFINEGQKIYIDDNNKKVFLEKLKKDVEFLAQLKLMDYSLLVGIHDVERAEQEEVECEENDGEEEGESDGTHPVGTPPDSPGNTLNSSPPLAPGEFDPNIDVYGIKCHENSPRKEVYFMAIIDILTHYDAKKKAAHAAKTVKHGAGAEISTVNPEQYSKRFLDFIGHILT
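Quantitative HTS of the MLSMR library against PI5P4Kalpha with substrate. ATP added last at 5 microM final; room temperature, 60 minutes. Remaining ATP depleted, ADP converted and read as luminescence.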
JMJD2A Tudor inh: qHTS Assay for Inhibitors of JMJD2A-Tudor Domain | Lysine-specific demethylase 4A (Homo sapiens), O75164 | AlphaScreen JMJD2A-Tudor / H3K4me3 peptide binding | Potency, µM (series often up to 114 µM), for inactives: at the top dose activity change, negative = inhibition, most hits filed as inhibitors | 390,000 compounds, 4.4% hits | AID 504339, 2011; further: potency means the concentration at half of the fitted maximal effect; on the % scale 0 is the no-effect control and ±100 the full control effect; nearly all actives have a fitted effect of over 50% in size
BAZ2B block: qHTS Assay for Inhibitors of BAZ2B; AlphaScreen BAZ2B-H3K14Ac peptide displacement; Potency, µM (titrated, usually from 114 µM), for the others: at the highest dose activity change, negative = inhibition, most hits filed as inhibitors; 360,000 compounds, 4.4% hits; further: potency means the concentration at half of the fitted maximal effect; on the % scale 0 is the no-effect control and ±100 the full control effect; nearly all actives have a fitted effect of over 60% in size
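Inhibition is scored as reduced AlphaScreen emission. The BAZ2B/b-H3(5-23)K14Ac complex (50 nM each) in PBS pH 7.4, 0.01% Tween-20 meets compound (up to 110 uM) for 30 min at RT before bead addition.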
G9a block: qHTS Assay for Inhibitors of Histone Lysine Methyltransferase G9a. Histone-lysine N-methyltransferase EHMT2 (Homo sapiens), Q96KQ7. 350,000 compounds, 8.8% hits. G9a H3K9 monomethylation, AlphaScreen, 2 h. Potency, µM (highest dose often 102 µM), for the others: at the highest dose activity, negative = inhibition, actives largely listed as inhibitors; further: potency means the concentration at half of the fitted maximal effect; on the % scale 0 is the no-effect control and ±100 the full control effect; nearly all actives have a fitted effect of over 75% in size
Target sequence (Q96KQ7 913-1193 limits assumed): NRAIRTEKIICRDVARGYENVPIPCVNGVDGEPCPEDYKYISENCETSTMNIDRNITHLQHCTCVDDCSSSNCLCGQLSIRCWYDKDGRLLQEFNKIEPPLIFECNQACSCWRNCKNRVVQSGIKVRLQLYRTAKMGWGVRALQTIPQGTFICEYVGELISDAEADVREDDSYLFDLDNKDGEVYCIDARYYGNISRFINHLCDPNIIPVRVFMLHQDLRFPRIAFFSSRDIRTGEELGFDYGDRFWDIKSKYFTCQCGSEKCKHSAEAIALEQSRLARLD
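Enzyme 20 nM + cpd, 15 min RT; add b-H3K9 pep 500 nM / SAM 20 uM; 2 h RT; anti-H3K9me1 Ab 0.5 ug/mL + SA donor / anti-rabbit acceptor beads 20 ug/mL each, 10 min; AlphaScreen read.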
An asterisk follows results filed as active; ? = inconclusive; . = no result given; [ ] = dose if it differs, or a comment. Unless noted, the call rests on the fitted dose curve; in most records, active means well fitted curve in the direction sought with a large enough effect; inconclusive means small, poorly fitted or top-dose-only effect, or another doubt; inactive means no such curve, though single readings can be large; an effect the other way counts as inactive or inconclusive.

SMILES | HP1b chromo inh | PLK1 PBD inh | PI5P4K alpha inh | JMJD2A Tudor inh | BAZ2B block | G9a block
O=C1NC[C@@H](CCCCN2CCN(CC3CCCCC3)C(=O)C2=O)N(CCC2CCCCC2)C1=O | . | -5% | -2 | . | . | .
CCOC(=O)c1cc(NC(=O)c2ccccc2)c(=O)oc1C(F)(F)F | 33% | -11% | 9 | -7% | -3% | ?
Cc1ccc(F)cc1C(=O)N1CCOCC1c1cc(C(=O)NCc2ccccc2)no1 (stereo unspecified) | . | -10% | -2 | . | . | .
COc1ccc(-c2n[nH]c(=S)n2-c2ccc(C)cc2C)cc1 | 29% | 0% | 5 | ? | -28% | 14%[0.501 µM]
O=C(Cn1cc(COc2ccccc2C(F)(F)F)nn1)c1ccc(O)cc1 | 21% | 21µM* | -26 | 45µM* | . | .
Cc1cccc(NC(=O)CN2CCSc3ccccc32)c1 | 31% | -11% | -2 | -24% | ? | 45µM*
C=CCOc1c(Br)cc(CNc2ccc(NC(=O)C(C)C)c(OC)c2)cc1OCC | -2% | -30% | -3 | ? | 22% | 6.3µM*
Cc1ccc(NS(=O)(=O)c2c(C(=O)N3CCCCCC3)c(C)n(C)c2C)cc1C | -9% | 21µM* | -5 | ? | -29% | -6%
Cc1nn(CCC(=O)NNC(=S)Nc2ccc([N+](=O)[O-])cc2)c(C)c1[N+](=O)[O-] | -2% | ? | -1 | -33% | -26% | 8.9µM*
Nn1c(COc2cccc(Br)c2)nnc1SCC(=O)N1CCc2ccccc2C1 | 52% | -9% | -7 | -16% | -10% | 40µM*
CC(C)C(=O)N(Cc1ccc2c(c1)OCO2)Cc1ccccn1 | 2% | -8% | . | 56µM* | ? | 40µM*
CCCCOC(=O)c1ccc(NC(=O)CC2NCCNC2=O)cc1 (stereo unspecified) | 5% | . | . | -10% | -10% | 4%[59 µM]
NC(=O)c1c(NC(=O)CN2C(=O)CCC2=O)sc2c1CCCCC2 | -3% | ? | -11 | -12% | -2% | 16µM*
O=[N+]([O-])c1ccc(Cl)c(S(=O)(=O)Nc2cccc(-c3ccc(N4CCOCC4)nn3)c2)c1 | 9% | -7% | -17 | -16% | -29% | 50µM*
CCOC(=O)C1(C)NC(c2ccc(N(C)C)cc2)C2C(=O)N(c3ccc(OC)cc3)C(=O)C21 (stereo unspecified) | 13% | -5% | 4 | -20% | 4% | -11%
O=C(O[C@H]1CN2CCC1CC2)N1CCc2ccccc2[C@@H]1c1ccccc1 | . | . | . | . | . | -44%[12.7 µM]
O=C(NC(=S)N1CCCCCC1)c1cccc([N+](=O)[O-])c1 | 44% | -7% | 0 | -24% | ? | 33%[2.33 µM]
CCN(CC)S(=O)(=O)c1ccc(N2CCOCC2)c(NC(=O)c2c3c(nc4ccccc24)CCC3)c1 | -8% | -18% | -59* | ? | -38% | -23%[59 µM]
N#CCC(=O)Nc1ccc(C(=O)OCC(=O)C23CC4CC(CC(C4)C2)C3)cc1 | -6% | -13% | 0 | -27% | 7% | -5%
CCC(=O)N1CCc2cc(Br)cc(S(=O)(=O)N3CCCC(C(=O)Nc4ccc(C)c(F)c4)C3)c21 (stereo unspecified) | 11% | . | . | -17% | 2% | 11%[59 µM]
Cc1ccc2c(c1)NC(=O)C(CC(=O)Nc1ccccc1Cl)O2 (stereo unspecified) | 11% | . | . | -13% | 3% | -4%[59 µM]
COC(=O)C1=C(C)N(c2ccc(OC)c(OC)c2)C(=O)/C1=C\c1ccco1 | 7% | -4% | -7 | -13% | 35µM* | ?
Cc1nc(SCC(=O)N2CC(=O)Nc3ccccc32)nc(C)c1C | 30% | -9% | 1 | -13% | 4% | 32µM*
CCOC(=O)c1csc(-n2nc(C)cc2C(F)(F)F)n1 | 21% | ? | 3 | 0% | 6% | -4%
CC(C)c1nc2ccc(C(=O)Nc3ccccc3F)cc2o1 | 21%[57 µM] | . | . | -8% | -1% | -4%[59 µM]
SMILES | HP1b chromo inh | PLK1 PBD inh | PI5P4K alpha inh | JMJD2A Tudor inh | BAZ2B block | G9a block
CCOC(=O)c1sc2cc([N+](=O)[O-])cc(SCC(=O)OC)c2c1N | ? | -21% | . | 45µM* | 40µM* | 7.9µM*
C#CCOCCOCCOCCNc1nc(N2CCN(C(=O)C(Cc3ccc(O)cc3)n3cc(C(N)C(C)CC)nn3)CC2)nc(N2CCN(C(=O)C(Cc3ccc(O)cc3)n3cc(C(N)C(C)CC)nn3)CC2)n1 (stereo unspecified) | 36% | 3% | 10 | 35µM* | 50µM* | ?
Cc1ccc(C(=O)N/C(=C\c2ccco2)C(=O)NCCCn2ccnc2)cc1C | 25% | -3% | . | 18µM* | 7.9µM* | -40%[59 µM]
CCOCCCNC(=O)CN1CCN(Cc2ccc(Cl)cc2)C1=O | 13% | 4% | -5 | 8% | -1% | 3%
CN(C)c1ccc(/C=C2/C(=O)N(c3ccc([N+](=O)[O-])cc3)N=C2N2CCOCC2)cc1 | . | . | . | . | 7.1µM* | -6%[0.501 µM]
C[C@@H](CO)[C@H](/C=C/c1ccccc1)CCO[Si](c1ccccc1)(c1ccccc1)C(C)(C)C | 51% | . | . | -8% | . | .
C#CCOCCOCCOCCNc1nc(N2CCN(C(=O)CCCCCCCCCCNC(=O)Cn3cc(C[C@@H](C)O)nn3)CC2)nc(N2CCN(C(=O)CCCCCCCCCCNC(=O)[C@@H]([C@H](C)O)n3cc(C)nn3)CC2)n1 | 33% | 1% | -17 | -27% | 3% | -1%[2.33 µM]
CC(=O)c1cccc(-c2ccnc3c2CC(C(=O)Nc2ccc(F)c(Cl)c2)O3)c1 (stereo unspecified) | . | -1% | -5 | . | . | .
O=C(O)c1ccc(/C=N/N2CCN(Cc3ccccc3)CC2)cc1 | 29% | -4% | -3 | -5% | 89µM* | ?
CC(C)CN1CN(S(=O)(=O)c2cccs2)c2nc3ccccc3nc21 | . | . | . | . | -25% | 45µM*
